# Data as given in the supplement of paper PMC10849652.
# Targets with a hit are over-represented here; the source holds about 7,900 in all. About 0.6% of all pairs of compound and target were hits. Unmarked numbers belong to inactive results.
# What was measured:
# Test in all cases: log2 fold change, soluble protein after heating vs DMSO (PISA); higher = thermal stabilisation; K562 cells, 10 uM, 30 min; active = over 0.2 and 3.5 SD of the protein, either way, in both replicates (recomputed)
# saracatinib = compound: CN1CCN(CCOc2cc(OC3CCOCC3)c3c(Nc4c(Cl)ccc5c4OCO5)ncnc3c2)CC1 [saracatinib]
# Outline: (§1)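 For each measurement, 10 μM compound was applied for 30 min to K562 cells at 2×10^6 cells/mL. Aliquots were heated for 3 min across 48°C-58°C, pooled, and extracted in PBS with 0.5% NP-40 at 4°C; the supernatant after 21,000xg for 90 min was soluble protein. This was quantified by TMTpro 16plex LC-MS/MS with channel sums equalised, and thermal stability was reported relative to control samples from duplicates, on a log2 fold-change scale.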
# sotrastaurin = compound: CN1CCN(c2nc(C3=C(c4c[nH]c5ccccc45)C(=O)NC3=O)c3ccccc3n2)CC1 [sotrastaurin]
# Outline: as §1
# Tubastatin A = compound: CN1CCc2c(c3ccccc3n2Cc2ccc(C(=O)NO)cc2)C1 [Tubastatin A]
# Outline: as §1
# [1] = compound: CNC(=O)C1=CC=CC=C1NC2=NC(=NC=C2Cl)NC3=C(C=C(C=C3)N4CCOCC4)OC
# Outline: as §1
# defactinib = compound: CNC(=O)c1ccc(Nc2ncc(C(F)(F)F)c(NCc3nccnc3N(C)S(C)(=O)=O)n2)cc1 [defactinib]
# Outline: as §1
# rucaparib = compound: CNCc1ccc(-c2[nH]c3cc(F)cc4c3c2CCNC4=O)cc1 [rucaparib]
# Outline: as §1
# [2] = compound: CNc1nc(-c2ccc3c(N)n[nH]c3c2)cc(N2C[C@@H](C(=O)NC3CCCCC3)CC[C@H]2C)n1
# Outline: as §1
# encorafenib = compound: COC(=O)N[C@@H](C)CNc1nccc(-c2cn(C(C)C)nc2-c2cc(Cl)cc(NS(C)(=O)=O)c2F)n1 [encorafenib]
# Outline: as §1
# [3] = compound: COC(=O)[C@H](CCSC)NC(=O)C1=C(C=C(C=C1)NC[C@H](CS)N)C2=CC=CC=C2
# Outline: as §1
# alvocidib = compound: CN1CC[C@H](c2c(O)cc(O)c3c(=O)cc(-c4ccccc4Cl)oc23)[C@H](O)C1 [alvocidib]
# Outline: as §1
# Sequence of UniProt O75446 (O75446 whole entry, looked up): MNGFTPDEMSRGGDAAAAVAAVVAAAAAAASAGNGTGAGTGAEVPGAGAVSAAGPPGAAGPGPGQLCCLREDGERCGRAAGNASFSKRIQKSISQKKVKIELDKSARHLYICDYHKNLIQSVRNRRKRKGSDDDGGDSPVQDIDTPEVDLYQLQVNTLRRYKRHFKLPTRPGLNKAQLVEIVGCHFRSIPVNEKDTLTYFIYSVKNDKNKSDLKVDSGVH
# Sequence of UniProt Q86X27 (Q86X27 whole entry, looked up): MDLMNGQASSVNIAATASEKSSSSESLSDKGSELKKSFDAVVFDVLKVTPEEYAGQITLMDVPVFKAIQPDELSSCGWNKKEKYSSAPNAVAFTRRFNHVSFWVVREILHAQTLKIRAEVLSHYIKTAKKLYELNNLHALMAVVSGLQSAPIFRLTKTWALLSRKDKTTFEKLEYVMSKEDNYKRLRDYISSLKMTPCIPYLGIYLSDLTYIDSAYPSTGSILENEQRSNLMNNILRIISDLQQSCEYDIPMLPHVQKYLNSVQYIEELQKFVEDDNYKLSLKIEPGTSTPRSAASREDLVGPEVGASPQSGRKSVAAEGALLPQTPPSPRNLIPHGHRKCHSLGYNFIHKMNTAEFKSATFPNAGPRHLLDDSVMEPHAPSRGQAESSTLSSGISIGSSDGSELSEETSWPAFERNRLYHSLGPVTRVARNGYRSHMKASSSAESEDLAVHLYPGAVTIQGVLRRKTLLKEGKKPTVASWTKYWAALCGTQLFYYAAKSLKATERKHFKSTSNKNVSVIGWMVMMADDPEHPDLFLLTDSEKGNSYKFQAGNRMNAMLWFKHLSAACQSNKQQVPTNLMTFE
# Sequence of UniProt Q9BWJ5 (Q9BWJ5 whole entry, looked up): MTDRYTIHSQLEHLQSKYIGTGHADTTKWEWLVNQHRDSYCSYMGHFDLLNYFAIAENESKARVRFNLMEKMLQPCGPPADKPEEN
# Sequence of UniProt O75056 (O75056 whole entry, looked up): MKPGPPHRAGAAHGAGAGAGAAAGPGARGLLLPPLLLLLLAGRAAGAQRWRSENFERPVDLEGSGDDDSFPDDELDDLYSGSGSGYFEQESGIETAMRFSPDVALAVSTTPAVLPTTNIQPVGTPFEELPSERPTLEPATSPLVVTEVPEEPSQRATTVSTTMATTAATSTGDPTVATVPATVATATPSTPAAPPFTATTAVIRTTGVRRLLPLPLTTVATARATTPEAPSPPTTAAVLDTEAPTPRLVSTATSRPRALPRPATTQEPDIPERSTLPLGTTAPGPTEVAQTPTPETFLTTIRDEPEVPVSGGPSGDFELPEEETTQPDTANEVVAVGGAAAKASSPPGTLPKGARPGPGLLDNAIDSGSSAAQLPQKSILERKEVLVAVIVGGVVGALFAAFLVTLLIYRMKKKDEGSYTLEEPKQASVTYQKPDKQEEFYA
# Sequence of UniProt Q04206 (Q04206 whole entry, looked up): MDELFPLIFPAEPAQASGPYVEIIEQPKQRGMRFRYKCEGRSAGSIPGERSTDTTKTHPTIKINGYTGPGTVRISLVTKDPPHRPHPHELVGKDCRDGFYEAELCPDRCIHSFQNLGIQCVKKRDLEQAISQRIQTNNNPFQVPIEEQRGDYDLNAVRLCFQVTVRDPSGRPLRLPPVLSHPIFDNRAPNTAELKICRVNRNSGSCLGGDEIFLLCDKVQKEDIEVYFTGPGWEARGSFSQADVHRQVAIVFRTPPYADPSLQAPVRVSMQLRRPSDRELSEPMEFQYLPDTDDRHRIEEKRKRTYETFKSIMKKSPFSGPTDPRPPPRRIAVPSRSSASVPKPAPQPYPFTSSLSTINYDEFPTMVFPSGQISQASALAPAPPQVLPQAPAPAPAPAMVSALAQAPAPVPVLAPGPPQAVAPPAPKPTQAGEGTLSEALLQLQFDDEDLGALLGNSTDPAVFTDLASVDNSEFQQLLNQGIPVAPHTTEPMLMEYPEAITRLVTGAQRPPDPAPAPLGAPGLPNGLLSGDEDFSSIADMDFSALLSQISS
# Sequence of UniProt P51812 (P51812 whole entry, looked up): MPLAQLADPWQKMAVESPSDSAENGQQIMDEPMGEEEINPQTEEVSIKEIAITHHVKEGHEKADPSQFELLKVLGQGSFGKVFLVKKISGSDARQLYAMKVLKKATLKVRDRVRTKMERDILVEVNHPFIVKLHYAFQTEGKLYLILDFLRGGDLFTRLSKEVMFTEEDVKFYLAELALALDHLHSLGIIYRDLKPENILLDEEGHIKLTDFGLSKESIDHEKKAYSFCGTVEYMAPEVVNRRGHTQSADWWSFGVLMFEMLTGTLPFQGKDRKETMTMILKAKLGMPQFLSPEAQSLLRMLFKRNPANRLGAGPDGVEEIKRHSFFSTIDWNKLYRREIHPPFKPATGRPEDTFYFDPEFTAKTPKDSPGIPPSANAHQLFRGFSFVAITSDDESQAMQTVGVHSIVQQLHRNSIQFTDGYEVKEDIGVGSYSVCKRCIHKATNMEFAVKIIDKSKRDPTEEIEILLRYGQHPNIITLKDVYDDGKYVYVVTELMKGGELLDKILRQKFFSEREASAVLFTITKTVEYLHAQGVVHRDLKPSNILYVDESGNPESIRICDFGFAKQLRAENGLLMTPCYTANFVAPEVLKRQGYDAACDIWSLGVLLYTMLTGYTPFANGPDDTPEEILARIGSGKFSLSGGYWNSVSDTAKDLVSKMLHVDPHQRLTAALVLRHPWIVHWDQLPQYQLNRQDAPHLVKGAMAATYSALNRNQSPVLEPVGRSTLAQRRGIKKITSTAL
# Sequence of UniProt Q96NL6 (Q96NL6 whole entry, looked up): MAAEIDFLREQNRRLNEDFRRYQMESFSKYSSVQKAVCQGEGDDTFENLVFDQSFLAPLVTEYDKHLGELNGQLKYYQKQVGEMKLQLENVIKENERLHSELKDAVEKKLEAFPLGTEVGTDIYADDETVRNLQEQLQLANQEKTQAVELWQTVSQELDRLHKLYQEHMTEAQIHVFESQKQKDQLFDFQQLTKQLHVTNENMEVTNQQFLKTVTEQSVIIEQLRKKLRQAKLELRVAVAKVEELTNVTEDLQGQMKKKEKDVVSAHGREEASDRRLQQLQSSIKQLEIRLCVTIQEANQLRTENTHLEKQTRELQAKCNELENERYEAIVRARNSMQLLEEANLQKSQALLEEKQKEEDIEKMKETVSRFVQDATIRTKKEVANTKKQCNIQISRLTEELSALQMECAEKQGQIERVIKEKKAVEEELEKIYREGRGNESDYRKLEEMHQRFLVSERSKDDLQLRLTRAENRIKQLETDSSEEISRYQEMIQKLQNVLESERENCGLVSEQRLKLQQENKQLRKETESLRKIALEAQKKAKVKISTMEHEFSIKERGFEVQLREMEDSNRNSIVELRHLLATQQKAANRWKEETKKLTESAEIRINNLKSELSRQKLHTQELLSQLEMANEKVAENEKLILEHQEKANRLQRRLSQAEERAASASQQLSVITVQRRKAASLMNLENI
# Sequence of UniProt O95716 (O95716 whole entry, looked up): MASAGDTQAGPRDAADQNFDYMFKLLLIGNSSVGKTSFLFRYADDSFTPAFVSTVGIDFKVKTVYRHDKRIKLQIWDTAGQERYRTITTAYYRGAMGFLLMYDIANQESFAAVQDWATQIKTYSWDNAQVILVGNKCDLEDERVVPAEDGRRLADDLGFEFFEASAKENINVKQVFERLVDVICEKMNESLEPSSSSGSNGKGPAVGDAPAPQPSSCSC
# Sequence of UniProt Q01196 (Q01196 whole entry, looked up): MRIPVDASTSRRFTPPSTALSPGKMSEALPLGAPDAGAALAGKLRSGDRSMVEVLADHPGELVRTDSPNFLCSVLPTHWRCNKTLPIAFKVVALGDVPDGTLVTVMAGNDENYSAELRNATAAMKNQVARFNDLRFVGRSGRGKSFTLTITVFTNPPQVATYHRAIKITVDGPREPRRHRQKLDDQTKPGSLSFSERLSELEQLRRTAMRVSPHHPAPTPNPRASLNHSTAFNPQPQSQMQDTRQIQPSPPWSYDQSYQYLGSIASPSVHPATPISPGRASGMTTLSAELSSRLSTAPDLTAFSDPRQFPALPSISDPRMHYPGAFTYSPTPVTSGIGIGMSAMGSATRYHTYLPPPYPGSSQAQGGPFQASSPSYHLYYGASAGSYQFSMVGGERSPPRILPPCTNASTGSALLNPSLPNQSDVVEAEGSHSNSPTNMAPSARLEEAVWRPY
# Sequence of UniProt P60903 (P60903 whole entry, looked up): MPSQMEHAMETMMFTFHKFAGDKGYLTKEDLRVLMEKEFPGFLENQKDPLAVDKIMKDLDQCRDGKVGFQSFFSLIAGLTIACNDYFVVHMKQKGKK
# Sequence of UniProt Q02383 (Q02383 whole entry, looked up): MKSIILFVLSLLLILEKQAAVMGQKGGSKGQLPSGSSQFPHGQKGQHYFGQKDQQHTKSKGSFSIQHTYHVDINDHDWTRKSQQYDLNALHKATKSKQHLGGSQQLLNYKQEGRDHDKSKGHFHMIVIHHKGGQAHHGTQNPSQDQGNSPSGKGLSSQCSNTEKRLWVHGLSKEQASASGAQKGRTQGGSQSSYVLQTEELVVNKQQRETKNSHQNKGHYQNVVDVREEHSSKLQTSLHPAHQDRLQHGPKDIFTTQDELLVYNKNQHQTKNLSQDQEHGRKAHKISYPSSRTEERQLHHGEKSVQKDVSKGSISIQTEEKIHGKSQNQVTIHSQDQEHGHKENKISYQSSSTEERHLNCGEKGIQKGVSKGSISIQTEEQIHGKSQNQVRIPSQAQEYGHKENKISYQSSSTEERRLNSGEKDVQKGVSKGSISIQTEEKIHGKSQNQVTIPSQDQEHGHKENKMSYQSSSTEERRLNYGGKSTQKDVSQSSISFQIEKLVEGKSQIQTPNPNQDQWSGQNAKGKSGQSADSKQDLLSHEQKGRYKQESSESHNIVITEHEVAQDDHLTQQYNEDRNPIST
Target,log2 fold change (saracatinib),log2 fold change (sotrastaurin),log2 fold change (Tubastatin A),log2 fold change [1],log2 fold change (defactinib),log2 fold change (rucaparib),log2 fold change [2],log2 fold change (encorafenib),log2 fold change [3],log2 fold change (alvocidib)
RELA (UniProt Q04206),0.027,-0.036,-0.017,0.032,-0.077,-0.026,-0.029,0.044,-0.011,
RUNX1 isoform 8 (UniProt Q01196),-0.025,-0.132,,-0.046,0.01,0.024,0.014,0.183,0.047,
SCLT1 (UniProt Q96NL6),0.073,-0.095,0.116,,-0.047,,0.121,,-0.087,0
RALGPS2 (UniProt Q86X27),-0.042,,0.18,-0.098,0.176,-0.133,0.159,0.425,-0.101,0.192
SEMG2 (UniProt Q02383),,-0.016,0.025,,,-0.033,,-0.011,,0.206
SF3B5 (UniProt Q9BWJ5),-0.382,0.055,0.048,0.023,-0.039,0.086,-0.015,-0.025,0.061,
S100A10 (UniProt P60903),,-0.147,0.195,,,-0.038,,-0.293,,-0.293
SH3PXD2B (UniProt A1X283),,-0.017,-0.013,0.061,0.013,0.238,,0.011,0.359,-0.047
RPS6KA3 (UniProt P51812),0.021,-0.049,0.019,,-0.148,0.006,-0.049,-0.01,-0.027,-0.046
"RAD50, A0A494C0Y7",-0.101,0.048,-0.079,,-0.146,-0.206,0.198,0.15,-0.055,-0.026
SLC1A3 (UniProt P43003),0.277,,-0.157,-0.034,-0.013,0.027,0.481 (active),0.072,0.106,0.056
SDC3 (UniProt O75056),-0.251,-0.074,0.163,,-0.004,-0.513,0.036,0.125,0.034,0.051
RPS19 (UniProt M0R2L9),,,-0.186,,,,,,,
RMDN2 isoform 2 (UniProt Q96LZ7),,,,,-0.218,,,,-0.206,
RAB3IL1 (UniProt E9PK89),,-0.082,-0.095,-0.011,-0.016,-0.074,,0.084,0.045,0.009
RNF220 isoform 3 (UniProt Q5VTB9),,,,-0.067,,,,,,
RNF26 (UniProt Q9BY78),,,,,0.119,,,,0.292,
RAB3D (UniProt O95716),0.295,,0.024,0.022,0.064,-0.021,-0.016,-0.043,-0.094,0.126
SAP30 (UniProt O75446),-0.018,-0.185,,0.121,-0.003,,0.014,,0.044,-0.035
RPS3 (UniProt E9PJN9),-0.069,,0.105,,,0.064,-0.028,0.052,,
